Some test systems named below: DU-145 prostate; K-562 leukemia; MALME-3M melanoma; MDA-MB-231 breast; RXF 393 renal; SF-268 CNS; SF-539 CNS; UACC-257 melanoma; M14 melanoma; HCT-15 colon; HT29 colon; SNB-75 CNS; SNB-19 CNS; U251 CNS; PC-3 prostate; SK-MEL-5 melanoma; UACC-62 melanoma; LOX IMVI melanoma; SK-MEL-28 melanoma.
Holding throughout (assay): NCI-60 one-dose screen, 48 h (100 = growth as untreated, 0 = no growth, -100 = all killed)
Holding throughout (conditions): 10 µM unless noted

Compounds without any hit were thinned out: in the full panel of roughly 83,000, 20% have a hit.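 Growth was measured after 48 h exposure to one concentration of compound in 96-well plates. Values under 10 count as active.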 Unmarked numbers belong to inactive results. Active and inactive are the calls of the source.

On to `Oc1ccc(Cl)cc1-c1cc(-c2ccccc2Cl)[nH]n1`, for which the growth was 73.3% in the assay with DU-145 prostate; 37.8% in the assay with K-562 leukemia; 71.1% in the assay with MALME-3M melanoma; 21.7% with MDA-MB-231 breast; 84.2% in the assay with RXF 393 renal; 49.6% with SF-268 CNS. In addition, the growth was 83.4% with SF-539 CNS; 81.8% in the assay on UACC-257 melanoma; 84.9% in the assay on M14 melanoma; 29.2% with HCT-15 colon; 92.2% with HT29 colon; 44.2% in the assay with SNB-75 CNS. Besides, the growth was 88% in the assay on SNB-19 CNS; 67% in the assay with U251 CNS; 44.1% in the assay on PC-3 prostate; 68.7% with SK-MEL-5 melanoma; 59.5% in the assay on UACC-62 melanoma; 51.7% in the assay on LOX IMVI melanoma. Moreover, the growth in the assay with SK-MEL-28 melanoma was 89.7%.
`COc1ccc(-c2nn(-c3cccc(Cl)c3)cc2/C=C2\C(=N)N(c3ccccc3)N=C2N)cc1`: the growth is 37.6% in the assay on DU-145 prostate; 1.77% (active) in the assay on K-562 leukemia; 28.8% in the assay with MALME-3M melanoma; 59% in the assay with MDA-MB-231 breast; 85% in the assay with RXF 393 renal; 47.8% in the assay with SF-268 CNS. Further, the growth in the assay on SF-539 CNS is -12.8% (active); in the assay on UACC-257 melanoma, 58.4%; with M14 melanoma, 5.51% (active); with HCT-15 colon, 44.5%; in the assay on HT29 colon, 57.4%; in the assay with SNB-75 CNS it was 81.6%. Also, the growth in the assay on SNB-19 CNS is 83.5%; in the assay with U251 CNS, 66.3%; with PC-3 prostate, 39.6%; in the assay on SK-MEL-5 melanoma, 34.8%; in the assay with UACC-62 melanoma it was -3.26% (active); with LOX IMVI melanoma it was 6.46% (active). For the same compound, the growth in the assay on SK-MEL-28 melanoma was 32.8%.
Turning to `C/C(=N\NC(=S)N1CCCCC1)c1ccccn1`, the growth in the assay with DU-145 prostate is 28.3%; in the assay with K-562 leukemia, 2.29% (active); with MALME-3M melanoma, 5.96% (active); in the assay on MDA-MB-231 breast, 24.7%; in the assay on RXF 393 renal it was -17.6% (active); in the assay with SF-268 CNS it was 8.38% (active). In addition, the growth in the assay with SF-539 CNS was 5.37% (active); in the assay on UACC-257 melanoma, -2.18% (active); with M14 melanoma it was -33.4% (active); in the assay with HCT-15 colon it was 22.1%; with HT29 colon it was 8.66% (active); in the assay on SNB-75 CNS, 28.8%. The growth in the assay with SNB-19 CNS is 22.9%; in the assay with U251 CNS, 3.98% (active); in the assay with PC-3 prostate, 9.88% (active); in the assay on SK-MEL-5 melanoma, -33.2% (active); in the assay with UACC-62 melanoma it was -14.3% (active); in the assay with LOX IMVI melanoma, 13.4%. In the assay with SK-MEL-28 melanoma, the growth is 37%.
Turning to `CCc1ccc(Nc2cc(C)c3ccc(O)cc3n2)cc1`, the growth with DU-145 prostate was 94.8%; in the assay with K-562 leukemia, 20.3%; in the assay on MALME-3M melanoma, 17.5%; in the assay on MDA-MB-231 breast, 31.1%; with RXF 393 renal, 52.6%; in the assay on SF-268 CNS it was 68.1%. Further, the growth in the assay with SF-539 CNS is 89.1%; in the assay with UACC-257 melanoma it was 39.4%; in the assay on M14 melanoma, 45.4%; in the assay on HCT-15 colon, 70.7%; in the assay on HT29 colon, 19.6%; with SNB-75 CNS it was 57.8%. The growth was 96.5% in the assay on SNB-19 CNS; 60.9% with U251 CNS; 62.2% in the assay on PC-3 prostate; 60.6% in the assay on SK-MEL-5 melanoma; 30.8% in the assay with UACC-62 melanoma; 48.5% in the assay with LOX IMVI melanoma. The growth with SK-MEL-28 melanoma was 95.6%.
As for `O=c1c2sc3ncc(Cl)cc3c2nnn1-c1cccc(Cl)c1`, the growth with DU-145 prostate was 65.3%; in the assay with K-562 leukemia, 68.1%; with MALME-3M melanoma, 75.3%; with MDA-MB-231 breast, 110%; with RXF 393 renal, 96.2%; in the assay with SF-268 CNS, 66.1%. Further, the growth is 82.1% with SF-539 CNS; 112% in the assay on UACC-257 melanoma; 85.1% in the assay on M14 melanoma; 87.5% in the assay with HCT-15 colon; 75.9% with HT29 colon; 70.1% in the assay with SNB-75 CNS. The growth in the assay with SNB-19 CNS was 98.2%; in the assay on U251 CNS it was 59.9%; with PC-3 prostate, 82.7%; in the assay with SK-MEL-5 melanoma, 96.3%; in the assay with UACC-62 melanoma, 96.8%; with LOX IMVI melanoma it was 52.9%. Also, in the assay with SK-MEL-28 melanoma, the growth is 90.5%.
For the compound `COc1ccc2nc(C)cc(Nc3ccccc3O)c2c1`, the growth with DU-145 prostate was 63.9%; in the assay with K-562 leukemia it was 6.3% (active); with MALME-3M melanoma, -12.4% (active); in the assay with MDA-MB-231 breast, 9.5% (active); in the assay with RXF 393 renal it was -41.7% (active); in the assay with SF-268 CNS it was 64.8%. The growth in the assay on SF-539 CNS is -72.7% (active); with UACC-257 melanoma, 75.1%; in the assay with M14 melanoma it was 81.8%; in the assay with HCT-15 colon, 32.8%; in the assay on HT29 colon it was 18.9%; in the assay with SNB-75 CNS it was -93.2% (active). The growth in the assay with SNB-19 CNS was 26%; in the assay on U251 CNS it was -27.5% (active); with PC-3 prostate, 47.1%; in the assay with SK-MEL-5 melanoma, 72.9%; with UACC-62 melanoma it was 56.5%; with LOX IMVI melanoma it was 2.48% (active). Also, the growth in the assay on SK-MEL-28 melanoma was 33.4%.
`COc1cc2cc(C(=O)Nc3ccccc3)c(N)nc2cc1OC`: the growth with DU-145 prostate was 12.7%; with K-562 leukemia, -49.2% (active); in the assay with MALME-3M melanoma, -78.2% (active); in the assay with MDA-MB-231 breast, -49.6% (active); with RXF 393 renal it was -14.7% (active); in the assay on SF-268 CNS it was 26.2%. The growth in the assay on SF-539 CNS was 34.3%; with UACC-257 melanoma, -81.3% (active); in the assay with M14 melanoma, -67.3% (active); with HCT-15 colon, 2.25% (active); with HT29 colon, -70.6% (active); in the assay with SNB-75 CNS, 15.5%. Moreover, the growth with SNB-19 CNS was 21.2%; in the assay on U251 CNS it was -6.06% (active); in the assay on PC-3 prostate, 17.7%; in the assay with SK-MEL-5 melanoma it was -95.1% (active); in the assay on UACC-62 melanoma, -85.3% (active); with LOX IMVI melanoma, -93.3% (active). Further, in the assay on SK-MEL-28 melanoma, the growth was -98.3% (active).
For `Clc1ncnc2scc(C3COc4ccccc4O3)c12` (configuration not stated), the growth in the assay on DU-145 prostate is 76.8%; in the assay on K-562 leukemia, 69.8%; with MALME-3M melanoma, 58.7%; with MDA-MB-231 breast it was 98.3%; with RXF 393 renal, 99.6%; in the assay on SF-268 CNS it was 101%. Also, the growth with SF-539 CNS was 94.1%; in the assay on UACC-257 melanoma it was 93.2%; with M14 melanoma, 88.4%; in the assay on HCT-15 colon it was 79.8%; in the assay with HT29 colon, 103%; in the assay with SNB-75 CNS, 65.2%. Further, the growth in the assay on SNB-19 CNS was 100%; in the assay on U251 CNS, 90.4%; with PC-3 prostate, 98.8%; in the assay with SK-MEL-5 melanoma, 90.4%; in the assay with UACC-62 melanoma it was 98.2%; with LOX IMVI melanoma, 41%. Besides, the growth in the assay on SK-MEL-28 melanoma is 83.8%.

The record behind these values is PubChem BioAssay (NCI).
